# Assay results taken from the supplement of paper PMC4466140.
# Experiments:
# Experiment in all cases: SPOT peptide array binding signal intensity (averaged, normalized) (arbitrary units (background-subtracted, floor 0; scale differs between SH3 domains)); higher = stronger binding of the SH3 domain to the peptide
# [1] = target: AgAbp1
# In short: (§1)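 Binding signal is given in arbitrary units that differ between domains and is the normalized, background-subtracted spot intensity averaged across replicates. Each GST-SH3 fusion from one of four yeast species was made in E. coli BL21(DE3), purified on glutathione Sepharose and incubated at 10 μg/ml overnight at 4°C on cellulose-bound synthetic 15-mer peptides in which cysteines were replaced by serines. Detection used anti-GST antibody, an HRP anti-mouse secondary and luminol, followed by imaging and Genespotter quantification.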
# [2] = target: AgBbc1
# In short: as §1
# [3] = target: AgBem1-D1
# In short: as §1
# [4] = target: AgBzz1-D1
# In short: as §1
# [5] = target: AgBzz1-D2
# In short: as §1
# [6] = target: AgCyk3
# In short: as §1
# [7] = target: AgFus1
# In short: as §1
# [8] = target: AgHof1
# In short: as §1
# [9] = target: AgHse1
# In short: as §1
# [10] = target: AgLsb1
# In short: as §1
# [11] = target: AgLsb4
# In short: as §1
# [12] = target: AgMyo5
# In short: as §1
# [13] = target: AgNbp2
# In short: as §1
# [14] = target: AgRvs167
# In short: as §1
# [15] = target: AgSho1
# In short: as §1
# [16] = target: AgSla1-D1-D2
# In short: as §1
# [17] = target: AgSla1-D3
# In short: as §1
# [18] = target: CaAbp1-D1
# In short: as §1
# [19] = target: CaAbp1-D2
# In short: as §1
# [20] = target: CaBbc1
# In short: as §1
# [21] = target: CaBem1-D1
# In short: as §1
# [22] = target: CaBzz1-D1
# In short: as §1
# [23] = target: CaBzz1-D2
# In short: as §1
# [24] = target: CaCyk3
# In short: as §1
# [25] = target: CaFus1
# In short: as §1
# [26] = target: CaHof1
# In short: as §1
# [27] = target: CaHse1
# In short: as §1
# [28] = target: CaLsb1
# In short: as §1
# [29] = target: CaLsb4
# In short: as §1
# [30] = target: CaMyo5
# In short: as §1
# [31] = target: CaNbp2
# In short: as §1
# [32] = target: CaRvs167
# In short: as §1
# [33] = target: CaRvs167-3
# In short: as §1
# [34] = target: CaSho1
# In short: as §1
# [35] = target: CaSla1-D1-D2
# In short: as §1
# [36] = target: CaSla1-D3
# In short: as §1
# [37] = target: ScAbp1
# In short: as §1
# [38] = target: ScBbc1
# In short: as §1
# [39] = target: ScBem1-D1
# In short: as §1
# [40] = target: ScBzz1-D1
# In short: as §1
# [41] = target: ScBzz1-D2
# In short: as §1
# [42] = target: ScCyk3
# In short: as §1
# [43] = target: ScFus1
# In short: as §1
# [44] = target: ScHof1
# In short: as §1
# [45] = target: ScHse1
# In short: as §1
# [46] = target: ScLsb1
# In short: as §1
# [47] = target: ScLsb2
# In short: as §1
# [48] = target: ScLsb3
# In short: as §1
# [49] = target: ScLsb4
# In short: as §1
# [50] = target: ScMyo3
# In short: as §1
# [51] = target: ScMyo5
# In short: as §1
# [52] = target: ScNbp2
# In short: as §1
# [53] = target: ScPex13
# In short: as §1
# [54] = target: ScRvs167
# In short: as §1
# [55] = target: ScSho1
# In short: as §1
# [56] = target: ScSla1-D1-D2
# In short: as §1
# [57] = target: ScSla1-D3
# In short: as §1
# [58] = target: SpAbp1-D1
# In short: as §1
# [59] = target: SpBbc1
# In short: as §1
# [60] = target: SpBzz1-D1
# In short: as §1
# [61] = target: SpBzz1-D2
# In short: as §1
# [62] = target: SpCyk3
# In short: as §1
# [63] = target: SpHof1
# In short: as §1
# [64] = target: SpHof1-2
# In short: as §1
# [65] = target: SpHof1-3
# In short: as §1
# [66] = target: SpHse1
# In short: as §1
# [67] = target: SpLsb1
# In short: as §1
# [68] = target: SpLsb4
# In short: as §1
# [69] = target: SpMyo1
# In short: as §1
# [70] = target: SpNbp2
# In short: as §1
# [71] = target: SpPex13
# In short: as §1
# [72] = target: SpRvs167
# In short: as §1
# [73] = target: SpSla1-D1-D2
# In short: as §1
# [74] = target: SpSla1-D3
# In short: as §1
binder,measurement,setting,value
NIKVLLNPKLGKPVK,SPOT peptide array binding signal intensity,[1],15
same,SPOT peptide array binding signal intensity,[2],10.2
same,SPOT peptide array binding signal intensity,[3],4
same,SPOT peptide array binding signal intensity,[4],13
same,SPOT peptide array binding signal intensity,[5],73.5
same,SPOT peptide array binding signal intensity,[6],≤ 0
same,SPOT peptide array binding signal intensity,[7],316
same,SPOT peptide array binding signal intensity,[8],17
same,SPOT peptide array binding signal intensity,[9],760
same,SPOT peptide array binding signal intensity,[10],≤ 0
same,SPOT peptide array binding signal intensity,[11],61
same,SPOT peptide array binding signal intensity,[12],2.5
same,SPOT peptide array binding signal intensity,[13],31.5
same,SPOT peptide array binding signal intensity,[14],4
same,SPOT peptide array binding signal intensity,[15],108
same,SPOT peptide array binding signal intensity,[16],39.5
same,SPOT peptide array binding signal intensity,[17],7.5
same,SPOT peptide array binding signal intensity,[18],407
same,SPOT peptide array binding signal intensity,[19],32.5
same,SPOT peptide array binding signal intensity,[20],15.2
same,SPOT peptide array binding signal intensity,[21],0.5
same,SPOT peptide array binding signal intensity,[22],160
same,SPOT peptide array binding signal intensity,[23],48.5
same,SPOT peptide array binding signal intensity,[24],≤ 0
same,SPOT peptide array binding signal intensity,[25],968
same,SPOT peptide array binding signal intensity,[26],≤ 0
same,SPOT peptide array binding signal intensity,[27],9
same,SPOT peptide array binding signal intensity,[28],2
same,SPOT peptide array binding signal intensity,[29],16
same,SPOT peptide array binding signal intensity,[30],4.5
same,SPOT peptide array binding signal intensity,[31],325
same,SPOT peptide array binding signal intensity,[32],105
same,SPOT peptide array binding signal intensity,[33],752
same,SPOT peptide array binding signal intensity,[34],700
same,SPOT peptide array binding signal intensity,[35],2
same,SPOT peptide array binding signal intensity,[36],26
same,SPOT peptide array binding signal intensity,[37],48
same,SPOT peptide array binding signal intensity,[38],0.25
same,SPOT peptide array binding signal intensity,[39],7
same,SPOT peptide array binding signal intensity,[40],32
same,SPOT peptide array binding signal intensity,[41],207
same,SPOT peptide array binding signal intensity,[42],10.5
same,SPOT peptide array binding signal intensity,[43],527
same,SPOT peptide array binding signal intensity,[44],1.25
same,SPOT peptide array binding signal intensity,[45],1460
same,SPOT peptide array binding signal intensity,[46],5.75
same,SPOT peptide array binding signal intensity,[47],1
same,SPOT peptide array binding signal intensity,[48],1.53e-05
same,SPOT peptide array binding signal intensity,[49],3
same,SPOT peptide array binding signal intensity,[50],1
same,SPOT peptide array binding signal intensity,[51],1
same,SPOT peptide array binding signal intensity,[52],29
same,SPOT peptide array binding signal intensity,[53],4.5
same,SPOT peptide array binding signal intensity,[54],21.8
same,SPOT peptide array binding signal intensity,[55],696
same,SPOT peptide array binding signal intensity,[56],42
same,SPOT peptide array binding signal intensity,[57],7.75
same,SPOT peptide array binding signal intensity,[58],30.5
same,SPOT peptide array binding signal intensity,[59],11.2
same,SPOT peptide array binding signal intensity,[60],132
same,SPOT peptide array binding signal intensity,[61],≤ 0
same,SPOT peptide array binding signal intensity,[62],≤ 0
same,SPOT peptide array binding signal intensity,[63],75.5
same,SPOT peptide array binding signal intensity,[64],13
same,SPOT peptide array binding signal intensity,[65],640
same,SPOT peptide array binding signal intensity,[66],558
same,SPOT peptide array binding signal intensity,[67],1.75
same,SPOT peptide array binding signal intensity,[68],26
same,SPOT peptide array binding signal intensity,[69],≤ 0
same,SPOT peptide array binding signal intensity,[70],95.5
same,SPOT peptide array binding signal intensity,[71],13
same,SPOT peptide array binding signal intensity,[72],18.2
same,SPOT peptide array binding signal intensity,[73],≤ 0
same,SPOT peptide array binding signal intensity,[74],4
KRRTSLFPWLHKPGI,SPOT peptide array binding signal intensity,[1],14
same,SPOT peptide array binding signal intensity,[2],19.2
same,SPOT peptide array binding signal intensity,[3],13
same,SPOT peptide array binding signal intensity,[4],15
same,SPOT peptide array binding signal intensity,[5],17
same,SPOT peptide array binding signal intensity,[6],4
same,SPOT peptide array binding signal intensity,[7],202
same,SPOT peptide array binding signal intensity,[8],14
same,SPOT peptide array binding signal intensity,[9],1230
same,SPOT peptide array binding signal intensity,[10],1
same,SPOT peptide array binding signal intensity,[11],53
same,SPOT peptide array binding signal intensity,[12],≤ 0
same,SPOT peptide array binding signal intensity,[13],196
same,SPOT peptide array binding signal intensity,[14],2.33
same,SPOT peptide array binding signal intensity,[15],23
same,SPOT peptide array binding signal intensity,[16],297
same,SPOT peptide array binding signal intensity,[17],5.5
same,SPOT peptide array binding signal intensity,[18],736
same,SPOT peptide array binding signal intensity,[19],682
same,SPOT peptide array binding signal intensity,[20],53.2
same,SPOT peptide array binding signal intensity,[21],≤ 0
same,SPOT peptide array binding signal intensity,[22],35
same,SPOT peptide array binding signal intensity,[23],22
same,SPOT peptide array binding signal intensity,[24],5
same,SPOT peptide array binding signal intensity,[25],727
same,SPOT peptide array binding signal intensity,[26],≤ 0
same,SPOT peptide array binding signal intensity,[27],42.8
same,SPOT peptide array binding signal intensity,[28],0.5
same,SPOT peptide array binding signal intensity,[29],59.5
same,SPOT peptide array binding signal intensity,[30],0.25
same,SPOT peptide array binding signal intensity,[31],402
same,SPOT peptide array binding signal intensity,[32],5.67
same,SPOT peptide array binding signal intensity,[33],34.2
same,SPOT peptide array binding signal intensity,[34],664
same,SPOT peptide array binding signal intensity,[35],5.5
same,SPOT peptide array binding signal intensity,[36],≤ 0
same,SPOT peptide array binding signal intensity,[37],19
same,SPOT peptide array binding signal intensity,[38],5.75
same,SPOT peptide array binding signal intensity,[39],2
same,SPOT peptide array binding signal intensity,[40],5.5
same,SPOT peptide array binding signal intensity,[41],2.5
same,SPOT peptide array binding signal intensity,[42],311
same,SPOT peptide array binding signal intensity,[43],224
same,SPOT peptide array binding signal intensity,[44],≤ 0
same,SPOT peptide array binding signal intensity,[45],2010
same,SPOT peptide array binding signal intensity,[46],≤ 0
same,SPOT peptide array binding signal intensity,[47],7.5
same,SPOT peptide array binding signal intensity,[48],54
same,SPOT peptide array binding signal intensity,[49],≤ 0
same,SPOT peptide array binding signal intensity,[50],3
same,SPOT peptide array binding signal intensity,[51],1.5
same,SPOT peptide array binding signal intensity,[52],230
same,SPOT peptide array binding signal intensity,[53],1
same,SPOT peptide array binding signal intensity,[54],7.67
same,SPOT peptide array binding signal intensity,[55],512
same,SPOT peptide array binding signal intensity,[56],56.5
same,SPOT peptide array binding signal intensity,[57],≤ 0
same,SPOT peptide array binding signal intensity,[58],420
same,SPOT peptide array binding signal intensity,[59],≤ 0
same,SPOT peptide array binding signal intensity,[60],27
